High-throughput results (PubChem)
NPSR antagonist: antagonists of human neuropeptide S receptor cAMP signaling; Q6W5P4; 220,000 tested, 1% active; CHO-NPSR cells, cAMP TR-FRET, antagonist mode; Potency, µM (highest dose often 38.3 µM), inactives show at the top dose activity change, negative = inhibition, hits mostly inhibitors; AID 1461; active = well fitted curve in the direction sought with a large enough effect; inconclusive = small, poorly fitted or top-dose-only effect, or another doubt; inactive = no such curve, though single readings can be large; an effect the other way counts as inactive or inconclusive; note: potency is the fitted concentration of half-maximal effect; nearly all actives have a fitted effect of over 50% in size
Target sequence (Q6W5P4 whole entry, looked up): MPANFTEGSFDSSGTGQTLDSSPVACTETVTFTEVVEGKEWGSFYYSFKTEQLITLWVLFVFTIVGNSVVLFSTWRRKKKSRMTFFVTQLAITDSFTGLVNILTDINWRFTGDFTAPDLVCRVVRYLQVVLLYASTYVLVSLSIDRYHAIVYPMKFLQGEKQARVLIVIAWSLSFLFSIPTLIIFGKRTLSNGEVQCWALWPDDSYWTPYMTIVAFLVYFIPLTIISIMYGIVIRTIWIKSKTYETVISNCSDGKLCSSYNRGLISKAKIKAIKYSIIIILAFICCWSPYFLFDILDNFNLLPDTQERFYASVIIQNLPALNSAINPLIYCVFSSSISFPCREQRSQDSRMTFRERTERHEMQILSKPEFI
ALDH1A1 block: blocks purified human ALDH1A1 activity; 220,000 tested, 7.3% active; P00352; Purified ALDH1A1, NADH fluorescence, propionaldehyde substrate; Potency, µM (series often up to 75.3 µM), inactives show top-dose activity, negative = inhibition, actives largely listed as inhibitors;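 note: potency is the fitted concentration of half-maximal effect; plate controls were no enzyme wells and a reference inhibitor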
Coupling enz: inhibits coupling enzyme system, counter-screen for aldolase hits; activity change, negative = inhibition, % at 58.2 µM, hits read low; coupling enzyme system counterscreen, AmpLite Red fluorescence; 290,000 tested, 0.67% active; in the data active = activity change below about -30%
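Counterscreen lacking aldolase: glyceraldehyde-3-phosphate coupling-enzyme reagent preincubated 10 min at RT with compound (at 57.5 uM final), then substrate/coupling system with AmpLite Red added; fluorescence read at 525/598 nm after 20 min RT.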
GoLoco inh red: inhibitors of human Gai1-RGS12 GoLoco interaction (red fluorophore). P63096. Gai1:RGS12 GoLoco peptide FP, rhodamine, 10 min. Potency, µM (titrated, usually from 61.6 µM), inactives show at the highest dose activity, negative = inhibition, actives largely listed as inhibitors. 230,000 tested, 0.44% active. AID 880; active = well fitted inhibition curve with a large enough effect, not every such curve was filed as active; inactive = no such curve, though single readings can be large or run the other way; note: potency is the fitted concentration of half-maximal effect; nearly all actives have a fitted effect of over 30% in size
Sfp inh: inhibitors of Bacillus subtilis Sfp phosphopantetheinyl transferase; Q9F4F7; Biochemical Sfp PPTase activity, qHTS; Potency, µM, for the others: largest response in the series, negative = inhibition, usual class: inhibitors; 310,000 tested, 3.5% active; AID 1490; active = well fitted curve in the direction sought with a large enough effect; inconclusive = small, poorly fitted or top-dose-only effect, or another doubt; inactive = no such curve, though single readings can be large; an effect the other way counts as inactive or inconclusive;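 note: the enzyme is Sfp with the accession as filed and its product quenches rhodamine fluorescence; potency is the fitted concentration of half-maximal effect; 0% = enzyme reaction without inhibitor and -100% = no enzyme wells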
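Step 1, compound plus 15 nM Sfp-PPTase, 15 min, room temperature. Step 2, add rhodamine-CoA (5 uM) and BHQ-2-YbbR (12.5 uM). Step 3, read 525/598 nm fluorescence at 0 and 30 min.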
KDM4E inh: JMJD2E (human) inhibition; B2RXH2; Potency, µM (top dose mostly 57.1 µM), for the others: at the top dose activity change, negative = inhibition, most hits filed as inhibitors; JMJD2E catalytic domain, FDH-coupled NADH fluorescence (FDH is formaldehyde dehydrogenase); AID 2147; 230,000 tested, 1.6% active;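 note: potency is the fitted concentration of half-maximal effect; 0% = wells with enzyme and -100% = buffer wells without enzyme; nearly all actives have a fitted effect of over 50% in size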
Target sequence (B2RXH2 1-337 limits assumed): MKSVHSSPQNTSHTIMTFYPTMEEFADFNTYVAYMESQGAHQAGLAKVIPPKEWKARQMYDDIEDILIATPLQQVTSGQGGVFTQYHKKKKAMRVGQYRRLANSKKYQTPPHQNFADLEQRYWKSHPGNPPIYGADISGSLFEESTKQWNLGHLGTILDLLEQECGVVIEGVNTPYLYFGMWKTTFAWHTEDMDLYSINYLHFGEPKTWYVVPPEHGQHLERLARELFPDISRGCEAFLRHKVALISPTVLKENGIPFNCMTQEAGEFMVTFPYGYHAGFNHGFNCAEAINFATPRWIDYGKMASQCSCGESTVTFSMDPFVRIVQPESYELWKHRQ
* = called active by the depositor; ? = inconclusive; . = no result shown; ! = a repeat was not active; [ ] = another dose, or the depositor's remark. In the library only some 8.5% were active in any assay of this set; here they are far more common. Unless noted, calls come from the whole dose curve; as a rule, active = well fitted inhibition curve with a large enough effect (not every such curve was filed as active); inconclusive = small, poorly fitted or top-dose-only effect, or another doubt; inactive = no such curve, though single readings can be large or run the other way. Unless noted, % is set by controls: 0 for no effect and ±100 for the full control effect.

SMILES | NPSR antagonist | ALDH1A1 block | Coupling enz | GoLoco inh red | Sfp inh | KDM4E inh
Cc1ccc2c(Cl)c(C(=O)Nc3ccc4c(c3)OCO4)sc2c1 | 6.3µM* | -11% | 3 | 13% | -2% | -14%
O=c1c2c3c(sc2[nH]c(=S)n1Cc1ccco1)CCC3 | ? | . | -2 | -1% | 50µM* | 0%
Cc1ccc(Nc2c(-c3ccccn3)nc3ccc(C)cn23)cc1 | 10µM* | -6% | -3 | 7% | -6% | 4%
O=C(CSc1nc2ccccc2n1CC(=O)N1CCCCC1)N1CCCCC1 | 4% | . | -1 | -13% | -3% | 7%
COC(=O)C1=C(C)N(Cc2ccccc2)C(=NCC2CC2)N[C@H]1c1ccc(Br)cc1 | . | . | -1 | . | 56µM* | .
COc1ccc(-c2nc(NC(=O)c3ccc(OCC(=O)Nc4ccc(F)cc4)c(OC)c3)sc2C)cc1 | 10µM* | ? | 0 | 8% | 11% | ?
Cc1ccnc(Nc2nc(-c3ccc(O)cc3O)cs2)c1 | . | . | -3 | . | 40µM* | .
COc1ccc(/C=C2\CCn3c2nc2cc(C(=O)O)ccc2c3=O)cc1O | -28%[46.1 µM] | 22µM* | -11 | 2% | 9% | 4%
C=CCNC(=O)c1ccccc1NC(=O)c1ccccc1C | 0%[46.1 µM] | ? | -3 | 0% | 11% | 2%
Cc1ccccc1OCC(=O)NCCCNC(=O)c1cccnc1 | . | . | 4 | . | -16% | .
COc1ccc(CNS(=O)(=O)c2csc(C(N)=O)c2)cc1OC | . | . | . | . | 15% | .
CCCCCCN(C(=O)CCCCCN1C(=O)NC(c2ccc(-c3ccccc3)cc2)C(C(=O)OCc2ccccc2)=C1C)C(C)C(=O)NCCCC (configuration not stated) | -17% | 9% | -4 | 7% | 11% | 35µM*!
COCCN(CC(=O)NC1CCCCC1)C(=O)CSc1nc2ccccc2o1 | -6%[46.1 µM] | 13% | 0 | 4% | 8% | -3%
C[C@H](c1ccccc1)n1nnc(COCc2ccccc2)c1C#CCOCc1ccccc1 | -7% | . | 2 | -5% | 2% | -4%
Cc1cc(N/N=C/c2ccc(N(C)C)cc2)nc(NCc2ccccc2)n1 | 10µM* | . | 2 | 14% | 20µM* | ?
Nc1cc(N2CCCCC2)nc(N)[n+]1OS(=O)(=O)[O-] | . | -6% | . | 2% | -3% | .
CCOC(=O)c1c(-c2ccc(C)o2)csc1N | -15%[46.1 µM] | ? | -29 | 13% | ? | -6%
CCOC(=O)c1cc(NC(=O)CSCCO)ccc1Cl | -8%[46.1 µM] | 22µM* | 0 | -4% | -6% | 8%
Cc1ccccc1-n1c(-c2csc(C)c2C)n[nH]c1=S | -12% | ? | 2 | 2% | -11% | -20%
CCn1c(-c2ccco2)n[nH]c1=S | -3%[46.1 µM] | -5% | 3 | 12% | -13% | ?
CC(=O)NNc1nc(-c2ccc(C)cc2)cs1 | 17% | ? | 0 | 10% | 40µM* | ?
CCn1c(CNC(=O)c2ccco2)nnc1SCC(=O)Nc1cc(F)ccc1C | . | . | 0 | . | 7% | .
CNC(=S)NNc1ccccc1[N+](=O)[O-] | 13% | 14µM* | -1 | -5% | 2.5µM* | 5%
CCN(CC)P(=O)(Nc1ccc(C)cc1Br)c1ccc(N(C)C)cc1NC(=O)c1ccco1 (configuration not stated) | 10µM* | ? | -5 | 4% | -28% | -14%
O=C(CCN1CCCC1Cc1ccccc1)c1ccc2c(c1)OCCO2 (configuration not stated) | ? | 0.035µM* | 0 | -2% | 50µM* | -10%
SMILES | NPSR antagonist | ALDH1A1 block | Coupling enz | GoLoco inh red | Sfp inh | KDM4E inh
CCCCOC(=O)CSc1nc(N)c(C#N)c(-c2ccc(OCC)cc2)c1C#N | ? | 20µM* | -2 | -10% | 6% | ?
CC(=O)NC(CC(=O)N(Cc1ccccc1)c1cccc(C)c1)c1ccccc1 (configuration not stated) | . | . | . | . | 16% | .
S=c1[nH]nc(-c2ccco2)n1/N=C/C=C/c1ccco1 | -24% | -8% | 1 | 22% | -42% | -13%
COC(=O)c1cccc(NC(=O)CCc2cc(OC)c(OC)c(OC)c2)c1 | 25% | -2% | -3 | -14% | -7% | 2%
COc1cccc(/C=C2/Sc3ccc(C(=O)NCCN4CCCCCC4)cc3NC2=O)c1 | . | . | -1 | . | 45µM* | .
O=C(Oc1ccc(C(=S)N2CCOCC2)cc1)c1ccc([N+](=O)[O-])cc1[N+](=O)[O-] | . | . | 1 | . | -10% | .
Cc1ccc2nc(SCC(=O)NCc3cccs3)c(C#N)cc2c1 | 10µM* | 7% | 0 | 2% | 24% | -1%
CC(=O)NS(=O)(=O)c1ccc(NS(=O)(=O)c2ccccc2[N+](=O)[O-])cc1 | 7% | . | 10 | 4% | -1% | -13%
Cc1ccc(-n2nnnc2C(Cl)(Cl)c2nnnn2-c2ccc(C)cc2)cc1 | 16%[46.1 µM] | 1.3µM* | 2 | -3% | 3.2µM* | 1%
CCOC(=O)c1c(N)n(-c2ccc(N)cc2)c2nc3ccccc3nc12 | -17% | 1% | 1 | 9% | -3% | 18µM*
CCN1C(=O)/C(=C/c2ccc(C)s2)SC1=Nc1ccc(OC)cc1 | -25%[46.1 µM] | ? | 0 | 6% | -13% | 1%
COCCCN1C(=O)CS/C1=N\S(=O)(=O)c1ccccc1 | 45% | . | 0 | 4% | 29% | -3%
Cc1ccccc1C(=O)NNC(=S)Nc1cccc(C(F)(F)F)c1 | 9% | 18µM* | -3 | -15% | -18% | 1%
Cc1ccc(C2CC(=O)Oc3ccc(C(C)(C)C)cc32)cc1 (configuration not stated) | . | -13% | -4 | 8%[88.7 µM] | 2% | .
CC(/C=C/c1ccccc1)=N\Nc1nc(-c2ccccc2)cs1 | -25%[46.1 µM] | ? | -3 | 4% | -2% | -2%
CCN(CC)c1ccc(C=Nc2ccccc2)c(O)c1 | 10%[46.1 µM] | 3.5µM* | -13 | 42% | -29% | ?
COc1ccccc1C(=O)NNc1ncc(C)s1 | . | . | -1 | . | 40µM* | .
Cc1ccc(NC(=S)N(CCN(C)C)C(C)c2cccnc2)cc1 (configuration not stated) | 1% | 3% | 0 | -6% | 12% | -5%
Cc1cc(C)n(-c2ccc([N+](=O)[O-])cc2-c2nn[nH]n2)n1 | 12% | -5% | 1 | 1% | 79µM* | -10%
COC(=O)c1ccccc1NC(=O)CSc1nnc(-c2ccncc2)o1 | -2%[46.1 µM] | 18µM* | 1 | -1% | -2% | -13%
O=C(O)/C=C/C(=O)Nc1ccccc1C(=O)Nc1ccccc1 | 6%[46.1 µM] | 5% | 1 | 3% | 79µM* | -25%
